# From PubChem BioAssay (NCATS)
# Inconclusive results are not listed. Values without a mark were called inactive. Calls follow the shape of the dose curve; as a rule, active = well fitted curve in the direction sought with a large enough effect; inconclusive = small, poorly fitted or top-dose-only effect, or another doubt; inactive = no such curve, though single readings can be large or run the other way.
# Assay: qHTS Assay for Identifying Gametocytocidal Compounds (AID 743244);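 also: actives lower the fluorescent signal which means gametocytes are killed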
# Settings: P. falciparum 3D7 stage III-V gametocytes, alamarBlue, 72 h; max response: hits give low values
# Procedure, shortened: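 Stage III-V P. falciparum 3D7 gametocytes, 20,000 per well, were exposed to compounds for 72 h at 37C, 5% CO2. AlamarBlue was then added for 24 h and viability was read as fluorescence at Ex 525/Em 598 nm.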
# % is scaled to controls: 0 for no effect and ±100 for the full control effect.
row,SMILES,max response
1,NC(N)=N[C@@H](CCC(=O)O)C(=O)O,-1.42%
2,COCc1nc2c([nH]1)c(=O)n(C)c(=O)n2CC(C)C,28.7%
3,C=CCn1c(=O)c2c(nc(-c3ccc(S(=O)(=O)O)cc3)n2C)n(C)c1=O,2.53%
4,CCCCCCN(CCCCCC)C(=O)Cc1c(-c2ccc(F)cc2)[nH]c2ccccc12,19.7%
5,CC[C@H](NC(=O)c1c(C)c(-c2ccccc2)nc2ccccc12)c1ccccc1,5.87%
6,COc1ccc(C(=O)NCc2cccnc2)cc1C(=O)NCc1cccnc1,22.9%
